Holding throughout (assay): NCI-60 one-dose screen, 48 h (100 = growth as untreated, 0 = no growth, -100 = all killed)
Common to all, as to settings: 10 µM

The test system of experiment [1] is NCI-H23 lung.
The subject of experiment [2] is NCI-H226 lung.
Experiment [3] has as its system NCI-H322M lung.
Experiment [4] concerns HOP-62 NSCLC.
For experiment [5], the system named is NCI-H460 lung.
In experiment [6] the test system is HOP-92 NSCLC.
In experiment [7] the test system is NCI-H522 lung.
Experiment [8] concerns A549/ATCC NSCLC.
Experiment [9] concerns COLO 205 colon.
The test system of experiment [10] is 786-0 renal.

Compounds without any hit were thinned out: in the full panel of roughly 83,000, 20% have a hit.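 Plates (96-well) were seeded with cells, treated with compound at one concentration, and incubated for 48 hours before percent growth was determined.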 A number with no mark means an inactive call. Calls of active or inactive are those of the source. How the source made its calls: active means growth percent below 10; inactive means the rest.

With `COc1cccc(Sc2ccc([N+](=O)[O-])c3no[n+]([O-])c23)c1`, the growth was 68.8% in experiment [1]; 85.3% in [2]; 88.7% in experiment [3]; 103% in experiment [4]; 95.7% in experiment [5]; 3.91% (active) in [6]. Further, the growth was -19.9% (active) in experiment [7], 84% in [8] and -42.2% (active) in experiment [9].

As to `Cc1ccc(O)c(C(=O)c2ccccc2)c1`, the growth in experiment [1] is 98.4%; in experiment [2], 104%; in [3] it was 138%; in [4], 114%; in experiment [5], 113%; in experiment [6], 93.8%. In addition, the growth in experiment [8] is 95.9%; in experiment [10] it was 111%; in experiment [9], 113%.

For the compound `NC(=S)CN1CCOCC1`, the growth in experiment [1] is 106%; in experiment [2], 114%; in [3], 91.6%; in experiment [4] it was 118%; in [5], 105%; in experiment [6] it was 91.9%. For the same compound, the growth in experiment [7] was 97.9%; in experiment [8], 110%; in experiment [9] it was 118%.

With `C=CCNc1nnc(C)s1`, the growth in [1] was 98.1%; in experiment [2] it was 99.8%; in experiment [3], 96.7%; in experiment [4] it was 98.8%; in experiment [5] it was 115%; in [6], 83%. For the same compound, the growth in [8] is 116%; in experiment [10] it was 94.9%; in [9] it was 122%.

As for `CN(c1ccccc1)c1ncnc2c1ncn2C`, the growth is 101% in experiment [1]; 107% in experiment [2]; 115% in [3]; 103% in experiment [4]; 101% in [5]; 105% in experiment [6]. Further, the growth in [8] was 87.3%; in experiment [10] it was 106%; in [9], 105%.

On to `COc1ncnc2c1cnn2C`, for which the growth in [1] is 106%; in [2] it was 106%; in experiment [3], 116%; in [4], 94.4%; in experiment [5] it was 106%; in [6], 99.9%. For the same compound, the growth was 105% in [8] and 104% in [9].

Regarding `c1cc2cccc3c4cccc5cccc(c(c1)c23)c54`, the growth is 101% in experiment [1]; 98.8% in [2]; 119% in experiment [3]; 97.7% in experiment [4]; 109% in experiment [5]; 89.6% in experiment [6]. In addition, the growth is 125% in [8] and 104% in experiment [9].

For the compound `CCCCOC(OCCCC)c1ccccc1`, the growth was 95% in [1]; 107% in [2]; 104% in experiment [3]; 117% in experiment [4]; 109% in [5]; 101% in [6]. Moreover, the growth in experiment [8] is 91.4%; in experiment [10], 105%; in [9], 112%.

On to `O=C(O)c1ccccc1NCc1ccco1`, for which the growth was 90.9% in experiment [1]; 92.6% in experiment [2]; 102% in [3]; 95.7% in experiment [4]; 102% in experiment [5]; 108% in experiment [6]. Further, the results for the growth in [8], in experiment [10] and in experiment [9] were 102%, 97.2% and 126%, respectively.

As to `CC(CN1CCCCC1)NC(=O)c1scnc1-c1ccccc1` (stereo not drawn), the growth is 101% in experiment [1]; 108% in experiment [2]; 95.6% in [3]; 100% in experiment [4]; 111% in experiment [5]; 91.9% in [6]. The results for the growth in [8], in experiment [10] and in experiment [9] were 96.8%, 102% and 104%, respectively.

For the compound `OCCN1CCOCC1`, the growth in experiment [1] was 115%; in experiment [2] it was 112%; in experiment [3], 125%; in [4] it was 104%; in [5], 104%; in [6], 115%. The values for the growth in experiment [8] and in experiment [9] were 104% and 119%, respectively.

Consider `CCN=c1cc2sc3cc(NCC)c(C)cc3nc-2cc1C`, for which the growth in experiment [1] is 5.46% (active); in experiment [2], 64.2%; in experiment [3], 27.3%; in experiment [4] it was 29.4%; in [5], 1.61% (active); in experiment [6], 16.3%. Moreover, the growth in experiment [8] is -40.3% (active); in experiment [10], 46.3%; in [9] it was -25.8% (active).

Turning to `Cc1ccc(C(=O)c2ccccc2)c(C)c1`, the growth in experiment [1] is 99.6%; in [2], 104%; in experiment [3] it was 105%; in experiment [4], 95%; in experiment [5], 110%; in experiment [6] it was 111%. In addition, the growth was 110% in experiment [8] and 109% in experiment [9].

As for `CC1NC(=O)NC1CCCCCC(=O)O` (stereo not drawn), the growth was 100% in experiment [1]; 103% in experiment [2]; 132% in experiment [3]; 104% in experiment [4]; 111% in experiment [5]; 72.9% in [6]. For the same compound, the growth was 94.9% in experiment [8] and 110% in [9].

In the case of `NNc1ccccc1C(=O)O`, the growth in experiment [1] was 111%; in [2] it was 96%; in experiment [3], 128%; in [4] it was 104%; in [5], 110%; in experiment [6], 98.1%. The growth in experiment [8] is 109%; in experiment [10], 113%; in experiment [9], 107%.

As for `C[C@]12CC[C@@H]3c4ccc(OCC(=O)O)cc4CC[C@H]3[C@@H]1CCC2=O`, the growth was 94.2% in experiment [1]; 95.7% in [2]; 98% in experiment [3]; 75% in experiment [4]; 101% in [5]; 92.1% in experiment [6]. For the same compound, the growth in experiment [8] is 93.3%; in experiment [10], 102%; in [9], 105%.

For the compound `c1cc[n+](C2c3ccccc3C([n+]3ccccc3)c3ccccc32)cc1` (stereo not drawn), the growth in [1] is 65.2%; in experiment [2], 49.6%; in experiment [3], 84.8%; in experiment [4], 37.8%; in [5], 98.8%; in [6] it was 20.6%. The growth was 78.5% in experiment [8], 50% in experiment [10] and 30.8% in experiment [9].

The values above are taken from PubChem BioAssay (NCI).
